Bioassay records as filed in PubChem.
FBPA Giardia inh: qHTS Assay for Inhibitors of Fructose-1,6-bisphosphate Aldolase from Giardia Lamblia. A8B2U2. purified Giardia FBPA. Potency, µM (highest dose often 59.6 µM), actives largely listed as inhibitors. actives 0.71% (n = 290,000). AID 2451, 2010; also: nearly all actives have a fitted effect of over 55% in size
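40 nM FBPA preincubated 10 min at RT with compound (up to 57.5 uM final), then substrate plus GAPDH/TPI/NAD/arsenate coupling and diaphorase/resazurin added. Fluorescence read after 20 min at RT, 525/598 nm.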
AmpC no deterg: qHTS Inhibitors of AmpC Beta-Lactamase (assay without detergent); actives 0.52% (n = 330,000); Potency, µM (top dose mostly 57.1 µM), usual class: inhibitors; AmpC nitrocefin hydrolysis, absorbance 480 nm, 0.0001% Triton; also: nearly all actives have a fitted effect of over 20% in size
Target sequence (P00811 whole entry, looked up): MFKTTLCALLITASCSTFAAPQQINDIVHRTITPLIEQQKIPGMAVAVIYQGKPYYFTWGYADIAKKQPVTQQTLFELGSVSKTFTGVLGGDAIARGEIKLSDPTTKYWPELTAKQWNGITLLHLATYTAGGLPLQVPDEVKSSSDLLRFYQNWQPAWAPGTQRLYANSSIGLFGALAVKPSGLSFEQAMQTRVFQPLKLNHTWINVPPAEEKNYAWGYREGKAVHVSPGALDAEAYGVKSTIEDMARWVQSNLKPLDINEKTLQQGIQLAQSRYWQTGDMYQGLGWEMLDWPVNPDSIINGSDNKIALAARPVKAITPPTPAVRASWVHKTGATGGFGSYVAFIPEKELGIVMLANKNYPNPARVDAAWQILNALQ
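20 mM phosphate pH 7.0 + 0.01% (detergent screen) or 0.0001% Triton X-100; 5.3 nM AmpC reagent; cpd preinc 15 min RT; nitrocefin (800 uM stock) to start; A480 q20 s × 4 min; Activity was normalised to no-enzyme and no-compound control wells.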
AmpC inh detg: qHTS Inhibitors of AmpC Beta-Lactamase (assay with detergent) | P00811 | AmpC hydrolysis of nitrocefin, absorbance 480 nm, 0.01% Triton | Potency, µM (titrated, usually from 114 µM), most hits filed as inhibitors | actives 0.041% (n = 370,000); also: nearly all actives have a fitted effect of over 25% in size
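20 mM phosphate pH 7.0 + 0.01% (detergent screen) or 0.0001% Triton X-100; 5.3 nM AmpC reagent; cpd preinc 15 min RT; nitrocefin (800 uM stock) to start; A480 q20 s × 4 min; Activity was normalised to no-enzyme and no-compound control wells.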
AMA1 RON2 block: qHTS for Inhibitors of AMA1-RON; Towards Development of Antimalarial Drug Lead: Primary Screen; Plasmodium falciparum AMA1 (3D7) - RON2 peptide interaction; AlphaScreen AMA1-biotinylated RON2 peptide binding; Potency, µM (titrated, usually from 58.2 µM), actives largely listed as inhibitors; actives 0.2% (n = 360,000); AID 720542, 2013; also: nearly all actives have a fitted effect of over 45% in size
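AMA1 (3D7) with his tag at 25 nM final met compounds first, then biotinylated RON2 peptide at 25 nM; detection used donor plus acceptor beads, 10 µg/mL apiece, read by AlphaScreen after 30 min at room temperature.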
LmPK inh: qHTS Assay for Inhibitors of Leishmania Mexicana Pyruvate Kinase (LmPK); Q27686; purified LmPK, Kinase-Glo ATP luminescence, 1 h; Potency, µM (doses to about 57.5 µM), usual class: inhibitors; actives 0.37% (n = 290,000); AID 1721, 2009
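Kinase-Glo luminescence read after 1 h RT reaction of 0.1 nM LmPK with 0.5 mM PEP and 0.1 mM ADP. Activity scaled between uninhibited and enzyme-free controls.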
Each line names hits and unclear results; the compound was inactive in the other large screens; ! = a repeat was not active. Most compounds without a hit are left out; they make up all but 1.3% or so of the library. Calls follow the shape of the dose curve; as a rule, active = well fitted curve in the direction sought with a large enough effect; inconclusive = small, poorly fitted or top-dose-only effect, or another doubt; inactive = no such curve, though single readings can be large; an effect the other way counts as inactive or inconclusive.

c1ccc(-c2cc(-c3nc(-c4ccccn4)no3)c3ccccc3n2)cc1	none (no result: FBPA Giardia inh, AmpC no deterg, AmpC inh detg, LmPK inh)
CC(=O)Nc1ccc2ccccc2c1	none
O=C(Nc1nnc(-c2ccc(Cl)cc2)o1)c1ccc(N2C(=O)CCC2=O)cc1	AmpC inh detg inconclusive
Cc1ccc(NC(=O)C2CCN(c3ncnc4sc(C)c(C)c34)CC2)cc1S(=O)(=O)N(C)C	AmpC no deterg 28µM, AmpC inh detg inconclusive (no result: FBPA Giardia inh, LmPK inh)
C/C(=N\NC(=O)c1n[nH]c2c1CCC2)c1cccs1	LmPK inh 11.2µM
CN1CCN(C(=O)c2cccc3c(-c4ccc(F)c(F)c4)coc23)CC1	none (no result: FBPA Giardia inh, AmpC no deterg, AmpC inh detg, LmPK inh)
Clc1ccc(-c2nc(-c3cnccn3)no2)cc1	LmPK inh 7.9µM
CCCCC1CCC(C(=O)NCC(c2ccco2)N2CCOCC2)CC1 (configuration not stated)	none (no result: AMA1 RON2 block)
CC1=C/C(=N\N=C2\NC(=O)C(CC(=O)Nc3ccccc3)S2)CC(C)(C)C1 (configuration not stated)	none
Cc1ccc(SCC(Cc2ccccc2)N2CCN(C)CCC2=O)cc1 (configuration not stated)	none (no result: AmpC no deterg, AmpC inh detg, AMA1 RON2 block, LmPK inh)
COc1ccccc1N1CCN(C(c2cc3ccc(C)cc3[nH]c2=O)c2nnnn2C2CCCC2)CC1 (configuration not stated)	FBPA Giardia inh 28µM, AmpC inh detg inconclusive
CCN(CC)c1ccc(NC(=O)Nc2ccc(C(C)=O)cc2)cc1	AmpC no deterg 0.28µM
Cc1ccc2nc(-c3ccccn3)oc2c1	LmPK inh 16µM
COC(=O)C1=C(C)NC(C)=C(C(=O)NCCCN2CCC(c3ccccc3)(c3ccccc3)CC2)C1c1ccc([N+](=O)[O-])cc1 (configuration not stated)	none (no result: AmpC no deterg, AmpC inh detg, AMA1 RON2 block, LmPK inh)
O=C(OCC(=O)N1CCc2ccccc2C1)c1ccc(O)cc1	none (no result: FBPA Giardia inh, AmpC inh detg, LmPK inh)
CN(C)C1(CNC(=O)COc2ccc([N+](=O)[O-])cc2)CCCCC1	none (no result: FBPA Giardia inh, AmpC no deterg, AMA1 RON2 block, LmPK inh)
Clc1cccc(OCCCn2ccnc2)c1	AmpC inh detg inconclusive
Cc1ccc[n+](CC(=O)Nc2c(Cl)cc(Cl)cc2Cl)c1	none
CN(Cc1ccc(C(F)(F)F)cc1)C(=O)C1CC(=O)N(Cc2ccco2)C1 (configuration not stated)	none (no result: FBPA Giardia inh, AmpC inh detg, LmPK inh)
CCCCS(=O)(=O)c1sc2nc3c(cc2c1N)CCCC3	AmpC inh detg inconclusive, AMA1 RON2 block 5.97µM
CN1CC(C(=O)c2ccc(Cl)cc2)C(c2ccc(Cl)cc2Cl)C1 (configuration not stated)	AMA1 RON2 block 31.6µM
O=C1C=C(N(CCO)Cc2ccccc2)c2ccccc2C1=O	FBPA Giardia inh 0.35µM
COc1cccc(C(=O)/C=C/c2ccc(N3CCCCC3)c([N+](=O)[O-])c2)c1	AMA1 RON2 block 5µM
Cc1sc2nc(CN(Cc3cccs3)C(=O)NC3CCCCC3)[nH]c(=O)c2c1C	AmpC inh detg 35µM
Cc1cc(NCc2ccccn2)nc2ccccc12	none
COC(=O)c1ccccc1NC1=C/C(=N\S(=O)(=O)c2ccc(C(=O)O)cc2)c2ccccc2C1=O	FBPA Giardia inh 1µM, AMA1 RON2 block inconclusive
O=C(Nc1ccc(Oc2ccccc2)cc1)c1ccc(Cn2c(=O)[nH]c3ccsc3c2=O)cc1	AmpC no deterg 15.8µM
Cc1ccc(OCc2cc(C(=O)N(C)Cc3cnn(-c4ccccc4C)c3)no2)cn1	none (no result: FBPA Giardia inh)
c1ccc(-c2noc(-c3ccco3)n2)nc1	LmPK inh 16µM
CN(c1ccccc1)c1ccc(/C=N/N2CCOCC2)cc1	AMA1 RON2 block 11µM
NNC(=O)c1[nH]c2ccccc2c1-c1ccccc1	AmpC no deterg 6.3µM
COc1ccc(/C=C2\N=C(C)OC2=O)cc1OC	AmpC inh detg 35µM
CCN(CC)c1ccc(NC(=O)Nc2ccccc2)cc1	AMA1 RON2 block inconclusive
c1csc(-c2nc3c4ccccc4c4ccccc4c3[nH]2)c1	none
CCCCn1c(N)c(N(CC(C)C)C(=O)CN2C(=O)NC3(CC(C)CC(C)(C)C3)C2=O)c(=O)[nH]c1=O (configuration not stated)	AmpC no deterg 35µM (no result: FBPA Giardia inh, LmPK inh)
CC(C)n1c(=O)c(C=Nc2ccc(S(N)(=O)=O)cc2)c(O)n(Cc2ccco2)c1=O	AmpC no deterg 22µM
CNC(=O)NC(=S)NC(=O)c1ccccc1Cl	FBPA Giardia inh inconclusive
